Measurements as given in PubChem BioAssay (NCI).
The panel holds about 83,000 compounds, 20% with a hit somewhere; the sample as a whole holds those more often.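 The test compound was applied at a single concentration to cells in 96-well plates for 48 hours, and percent growth was recorded.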 Active and inactive are the calls of the source. Rule for the calls: active = growth percent below 10; inactive = the rest.

Key:
Assay in all cases: NCI-60 one-dose screen, 48 h (100 = growth as untreated, 0 = no growth, -100 = all killed)
Conditions in all cases: 10 µM
HT29 colon = tested on: HT29 colon
SNB-75 CNS = tested on: SNB-75 CNS
SNB-19 CNS = tested on: SNB-19 CNS
U251 CNS = tested on: U251 CNS
PC-3 prostate = tested on: PC-3 prostate
SK-MEL-5 melanoma = tested on: SK-MEL-5 melanoma
UACC-62 melanoma = tested on: UACC-62 melanoma
LOX IMVI melanoma = tested on: LOX IMVI melanoma
SK-MEL-28 melanoma = tested on: SK-MEL-28 melanoma
SK-MEL-2 melanoma = tested on: SK-MEL-2 melanoma

Measured: growth

CCN(CC)CCN1CC(=O)Nc2cc(Cl)ccc21
inactive: HT29 colon 112% | SNB-75 CNS 92.1% | SNB-19 CNS 104% | U251 CNS 99.7% | PC-3 prostate 90.8% | SK-MEL-5 melanoma 98.6% | UACC-62 melanoma 94.4% | LOX IMVI melanoma 102% | SK-MEL-28 melanoma 115% | SK-MEL-2 melanoma 104%

CC(C)C[C@H](NC(=O)[C@H](Cc1cccc2ccccc12)NS(=O)(=O)c1cccc2cccnc12)B(O)O
active: HT29 colon -56.6% | SNB-75 CNS -51.9% | SNB-19 CNS 8.26% | U251 CNS -52.9% | PC-3 prostate -23.2% | SK-MEL-5 melanoma -85.8% | UACC-62 melanoma -50.9% | LOX IMVI melanoma -78.7% | SK-MEL-2 melanoma -41.2%

Clc1nc(Cl)c2c(ncn2C/C=C\Cn2cnc3c(Cl)nc(Cl)nc32)n1
active: HT29 colon -30.6% | SNB-75 CNS -28.9% | SNB-19 CNS -15.6% | U251 CNS -93.6% | PC-3 prostate -96.2% | SK-MEL-5 melanoma -91% | UACC-62 melanoma -79% | SK-MEL-28 melanoma -50.3% | SK-MEL-2 melanoma 5.02%

COc1ccc(-c2csc(NC(=O)CSc3nc(C)c(-c4ccccc4)n3Nc3ccccc3)n2)cc1
inactive: HT29 colon 67.7% | SNB-75 CNS 49% | SNB-19 CNS 82.7% | U251 CNS 61.7% | PC-3 prostate 34% | SK-MEL-5 melanoma 54.4% | UACC-62 melanoma 47% | SK-MEL-28 melanoma 89.6% | SK-MEL-2 melanoma 82%

c1ccc([C@H]2CN3CCSC3=N2)cc1
active: SNB-75 CNS -20.8%
inactive: HT29 colon 101% | SNB-19 CNS 110% | U251 CNS 107% | PC-3 prostate 98.9% | SK-MEL-5 melanoma 103% | UACC-62 melanoma 99% | LOX IMVI melanoma 102% | SK-MEL-2 melanoma 105%

COc1cc(-c2nnc(-c3c(-c4ccc(F)cc4)nc4ccccn34)o2)cc(OC)c1OC
inactive: HT29 colon 84.3% | SNB-19 CNS 78.4% | U251 CNS 59.5% | PC-3 prostate 90.7% | SK-MEL-5 melanoma 63.3% | UACC-62 melanoma 89.9% | SK-MEL-28 melanoma 87.5% | SK-MEL-2 melanoma 106%
active: SNB-75 CNS 2.43%

CCN(CC)CCC(CNc1c(C)cnc2cc(Cl)ccc12)c1ccc(Cl)c(Cl)c1 (stereo unspecified)
inactive: HT29 colon 11.6% | SNB-75 CNS 59.2% | SNB-19 CNS 71.7% | U251 CNS 46.4% | PC-3 prostate 49.4% | SK-MEL-2 melanoma 107%
active: SK-MEL-5 melanoma -92.3% | UACC-62 melanoma -48.5% | SK-MEL-28 melanoma -75.3%

N#CSCC1CC(O)(c2ccccc2)CC(c2ccc(Cl)cc2)O1 (stereo unspecified)
inactive: SNB-75 CNS 49.2% | SNB-19 CNS 81.5% | U251 CNS 55.2% | PC-3 prostate 29.4% | SK-MEL-5 melanoma 68.3% | UACC-62 melanoma 56.5% | SK-MEL-28 melanoma 72.1% | SK-MEL-2 melanoma 40.5%
active: HT29 colon 3.59%

CCCCCCCCCCCCC1C/C=C\CCCC(=O)O1 (stereo unspecified)
inactive: HT29 colon 107% | SNB-75 CNS 102% | SNB-19 CNS 110% | U251 CNS 109% | PC-3 prostate 112% | SK-MEL-5 melanoma 109% | UACC-62 melanoma 108% | SK-MEL-28 melanoma 126% | SK-MEL-2 melanoma 111%

Cc1c(Cl)cccc1NC(=O)c1sc2nc3c(cc2c1N)C(=O)CCC3
active: HT29 colon 3.09% | U251 CNS 7.51% | SK-MEL-5 melanoma 9.76%
inactive: SNB-75 CNS 27% | SNB-19 CNS 45.4% | PC-3 prostate 21.4% | UACC-62 melanoma 34.5% | SK-MEL-28 melanoma 43.7% | SK-MEL-2 melanoma 18%

COc1ccc(N2C(=O)C3c4[nH]c5ccc(OCc6ccccc6)cc5c4C4CCC(C(C)C)CC4C3C2=O)cc1 (stereo unspecified)
inactive: HT29 colon 89.3% | SNB-75 CNS 31.3% | SNB-19 CNS 104% | U251 CNS 18.8% | PC-3 prostate 88.3% | SK-MEL-5 melanoma 99.5% | UACC-62 melanoma 94.2% | LOX IMVI melanoma 90.1% | SK-MEL-2 melanoma 101%

O=C1/C(=C\c2ccc(Br)cc2)CN(C(=O)c2ccccc2F)C/C1=C\c1ccc(Br)cc1
active: HT29 colon -47.4% | U251 CNS -66.6% | PC-3 prostate 3.89% | UACC-62 melanoma -3.15%
inactive: SNB-75 CNS 56.5% | SNB-19 CNS 54.3% | SK-MEL-5 melanoma 30.4% | SK-MEL-28 melanoma 15.1% | SK-MEL-2 melanoma 66%

O=C1/C(=C\c2ccc(F)cc2)CN(C(=O)c2ccc([N+](=O)[O-])cc2)C/C1=C\c1ccc(F)cc1
active: HT29 colon -56.9% | U251 CNS 9.03%
inactive: SNB-75 CNS 56.7% | SNB-19 CNS 67.5% | PC-3 prostate 28.6% | SK-MEL-5 melanoma 45.7% | UACC-62 melanoma 40.3% | SK-MEL-28 melanoma 65.1% | SK-MEL-2 melanoma 74.5%

COc1cc(Cl)cc(-c2nn(-c3cccc(NC(=O)Nc4ccc(Cl)c(C(F)(F)F)c4)c3)cc2-c2ccncc2)c1
active: HT29 colon 5.57% | U251 CNS -48.3% | PC-3 prostate -13% | SK-MEL-5 melanoma -71.2% | UACC-62 melanoma 6.62% | SK-MEL-2 melanoma -34%
inactive: SNB-75 CNS 14.5% | SNB-19 CNS 28.1% | SK-MEL-28 melanoma 23.6%

CCCCCCCCCCCCCCCCN(C(C)c1ccccc1)S(=O)(=O)c1ccc(OC)c(N)c1 (stereo unspecified)
inactive: HT29 colon 100% | SNB-75 CNS 91.5% | SNB-19 CNS 120% | U251 CNS 100% | PC-3 prostate 101% | SK-MEL-5 melanoma 109% | UACC-62 melanoma 103% | SK-MEL-28 melanoma 109% | SK-MEL-2 melanoma 120%
